Test results from PubChem BioAssay (NCI).
The panel holds about 79,000 compounds, 15% with a hit somewhere; the sample as a whole holds those more often. Values without a mark were called inactive. Activity calls are given as the source filed them. Rule as the data show it: active = growth inhibition above about 70%; inactive = the rest.

Assay: NCI Yeast Anticancer Drug Screen. Data for the rad50 strain (AID 155);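 also: 0% = growth of vehicle-only cultures of the same strain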
Conditions: S. cerevisiae rad50 strain growth inhibition, stronger effect = higher value
Description: Growth inhibition of yeast strains with defined genetic alterations is measured as a screen for potential anti-cancer activity. Selected strains with alterations in DNA damage repair or cell cycle control were exposed to compounds and growth inhibition was measured relative to vehicle treated controls. The strain used in this assay is rad50

[1] = at 5.0 µM (retest, dose inferred, filed as 0.5)
[2] = at 50.0 µM (retest, dose inferred, filed as 5.0)

N#CC1=C(N)OC(c2ccccc2)=C(C#N)C1c1ccccc1[N+](=O)[O-] (configuration not stated)
growth inhibition [1]: 5% | growth inhibition [2]: 5% | growth inhibition (at 50.0 µM): -8.2%

CCCC(=O)Oc1ccc(OCc2ccccc2)cc1
growth inhibition [1]: -1% | growth inhibition [2]: 55% | growth inhibition (at 50.0 µM): -23.8%

Cn1c(=S)c2[nH]c(=S)[nH]c2n(C)c1=O
growth inhibition [1]: 85% (active) | growth inhibition [2]: 91% (active) | growth inhibition (at 50.0 µM): 97.2% (active)

O=c1c2ccccc2ncn1Cc1ccccc1[N+](=O)[O-]
growth inhibition [1]: -2% | growth inhibition [2]: 14% | growth inhibition (at 50.0 µM): -31.8%

C=C1CC[C@@H](Br)C(C)(C)[C@]12CCC(C)(O)C(Cl)C2 (some centres not stated)
growth inhibition [1]: -3% | growth inhibition [2]: 34% | growth inhibition (at 50.0 µM): 91.7% (active)

Cc1cnc(Sc2c([N+](=O)[O-])ncn2C)nc1
growth inhibition [1]: 3% | growth inhibition [2]: 8% | growth inhibition (at 50.0 µM): 71.8% (active)

Cc1ccc(S(=O)(=O)C2C=CC=CC=C2)cc1
growth inhibition [1]: -156% | growth inhibition [2]: 84% (active) | growth inhibition (at 50.0 µM): 76.8% (active)

N=C(N)c1cccc(-c2ccc(-c3ccccc3)o2)c1
growth inhibition [1]: -3% | growth inhibition [2]: 62% | growth inhibition (at 50.0 µM): 92.2% (active)

COc1ccc(CCC2(C)OCCC(C)O2)cc1 (configuration not stated)
growth inhibition [1]: 12% | growth inhibition [2]: 92% (active) | growth inhibition (at 50.0 µM): -13.5%

O=C1Nc2c(Cl)cc(Cl)cc2/C1=N/N=C/c1ccccc1O
growth inhibition [1]: 12% | growth inhibition [2]: 41% | growth inhibition (at 50.0 µM): 3.5%

CC(C)=CCC(OC(=O)CC(C)C)C1=CC(=O)c2c(O)ccc(O)c2C1=O (configuration not stated)
growth inhibition [1]: -1% | growth inhibition [2]: 99% (active) | growth inhibition (at 50.0 µM): 87.3% (active)

Cc1[nH]nc(C(=O)N(C)C)c1N=NN(C)C
growth inhibition [1]: -61% | growth inhibition [2]: 93% (active) | growth inhibition (at 50.0 µM): 97.8% (active)

COC1CC2CCC(C)[C@](O)(O2)C(=O)C(=O)N2CCCCC2C(=O)OC(C(C)CC2CCC(O)C(OC)C2)CC(=O)C(C)C=C(C)C(OC(=O)CCCN2CCCC2)C(OC)C(=O)C(C)CC(C)/C=C/C=C/C=C\1C (some centres not stated)
growth inhibition [1]: 96% (active) | growth inhibition [2]: 98% (active) | growth inhibition (at 50.0 µM): 90% (active)

Cc1cccc(NC(=O)C(=O)C(C2OC(=O)c3ccccc32)[N+](=O)[O-])c1C (configuration not stated)
growth inhibition [1]: 8% | growth inhibition [2]: 69% | growth inhibition (at 50.0 µM): 85.4% (active)
